# In all, about 24,000 sequences were measured (“enrichment r”: median about 0.99, highest 2% from about 3.7 on). The sample holds the highest values, similar sequences and a random draw of the others, so the mix is not that of the screen.
# T1: UNK ZnF1-3 (human, UniProt Q9C0B0 31-174)
# T1 sequence: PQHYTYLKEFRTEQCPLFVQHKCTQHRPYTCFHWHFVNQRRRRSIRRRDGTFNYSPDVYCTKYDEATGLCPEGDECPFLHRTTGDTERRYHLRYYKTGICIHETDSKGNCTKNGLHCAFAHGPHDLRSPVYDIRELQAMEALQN
# B1: chr6:38652254:38652255:-_ENSG00000124767_ENST00000373365|hu_hu|hu_hu_hu_mus_False|58_98 (ssRNA)
# RNA: GGGAGUUCUACAGUCCGACGAUCCGAGAACUUCAUAAUGGGAAAAUCAAGCUUCUGCAGGAGGGUCAGUCCAAGAACUCUAGUAUAAAAAUCCAGGGACUUCUUAGGAUCCUUAAUUCUUAGCAUCGUUUGCUGCAGUAGAAACAACAGAGGAUUGAGCAUCA
# B2: chr15:37385894:37385895:-_ENSG00000134138_ENST00000382766|hu_mus|motif|central (ssRNA)
# RNA: GGGAGUUCUACAGUCCGACGAUCGCUUCCAUCUCUCUCAUCAAUCACGAGGUCAAUGGGCAUUUUUCCCUUCAAACAGCGGAUGUACCGGUGGCAGAAGUUAUCACAUAGUUCGUGGACCUUUUCUAACUCCAGAAGAUGAAACAACAGAGGAUUGAGCAUCA
# B3: chr8:29959424:29959425:+_ENSG00000104660_ENST00000321250|hu_hu|FALSE|FALSE (ssRNA)
# RNA: GGGAGUUCUACAGUCCGACGAUCGAAGGGCACAUCCAAGCAUCAAAAACAUCAGUCCGAUUGCUCCUCCAAAGGACAAACUAAUCAAAGCUUUGAUGCCUGCCAUGGCGGUGACGUCGCUCCUGGCUCCACGACCCGAGGCGGCAACAGAGGAUUGAGCAUCA
# B4: chr13:13598695:13598696:+_ENSMUSG00000005397_ENSMUST00000005532|mus_hu|FALSE|FALSE (ssRNA)
# RNA: GGGAGUUCUACAGUCCGACGAUCCACCAAGUCAGUCUCAAAGAGCACCCGGCGCUGCGUGCCGUCCAGCUUCGCCACUUCUAUUCGAUCCAGGUUAGAGUCUGUCCAGAAGAUGUUGCGGCCAAGGUGAUCAACAGCGAUACCCAACAGAGGAUUGAGCAUCA
# B5: chrX:73036348:73036349:-_ENSMUSG00000016382_ENSMUST00000114059|mus_mus|FALSE|FALSE (ssRNA)
# RNA: GGGAGUUCUACAGUCCGACGAUCUGCGUACUUGGCGUUAUUGUGCUUGUCAUCUUCUGUUAGAUUCCCACUCUUCACAAGGUCAUAGUUAAUGCAGCCUGGUUGGAUGGCGUCAAUUAAAUCCACAACCGCCAAACUGGAGCUCAACAGAGGAUUGAGCAUCA
# B6: 70939002_70942968_1374_3pUTR_ENSMUSG00000034761_ENSMUST00000110570|mouse|control|control (ssRNA)
# RNA: GGGAGUUCUACAGUCCGACGAUCGCUCCGCUCUGGAAUUCCUGUUUGUUGAUCUAAUGGUAUGACGAAUGAUUGCGUGGGGCUCCAAGUCGUCCUCAUCGCCCUCACUGUAGGGAGCAUGGUUGUCCGGAUUGCUCACCUUGUCAACAGAGGAUUGAGCAUCA
# Target: T1, UNK ZnF1-3
# Test: nsRBNS (natural sequence RNA bind-n-seq); RBNS binding buffer (assumed for nsRBNS): 25 mM Tris pH 7.5, 150 mM KCl, 3 mM MgCl2, 0.01% Triton X-100, 500 ug/ml BSA, 20 U/ml SUPERase-In, 4 C; UNK is unkempt and MSI1 is Musashi-1; names of the RNAs are library labels; protein concentration not given here; high values mean tight binding
row,Binder,binding signal [enrichment R]
1,B1,1.47
2,B2,0.878
3,B3,1.29
4,B4,1.36
5,B5,0.875
6,B6,0.565
